Test results taken from PubChem BioAssay (Tox21).
A number with no mark means an inactive call. The source made the active and inactive calls. Calls come from the whole dose curve.

Experiment: qHTS assay to identify small molecule agonists of the sonic hedgehog signaling (Shh) pathway (AID 1259368);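 note: NIH/3T3-derived 3T3Gli1-Luc cells carrying a stable Gli1-driven firefly luciferase reporter; nearly all actives have a fitted effect of over 15% in size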
Conditions: NIH/3T3 Gli1-Luc reporter, luciferase, 24 h, active compounds read high; series mostly up to 92.4 µM
Description: National Center for Advancing Translational Sciences [NCATS]
NIH Chemical Genomics Center [NCGC]
U.S. Environmental Protection Agency [EPA]
National Institutes of Environmental Health Sciences [NIEHS]
National Toxicology Program [NTP]
The sonic hedgehog (Shh) pathway is essential for normal embryonic development. Dysregulation of the Shh pathway can cause severe developmental defects in organs. Therefore chemicals that interfere with the pathway are potential developmental toxicants. A cell line designated 3T3Gli1-Luc (DMB/OARSA/CFSAN/FDA, Laurel, MD), a NIH/3T3 derived clone containing stably integrated Gli1-Luc reporter is used to detect chemical interference of the Shh pathway, by changes in the expression of the firefly Luc gene under the control of the Gli1 transcriptional response element. This cell line was used to screen Tox21 libraries for identifying and prioritizing the potential developmental toxicants that interfere Shh pathway.
3T3 Gli1-Luc cells were dispensed at 2,000 per well in 5uL of culture medium into white solid bottom 1536-well plates (Greiner Bio-One, Monroe, NC) using a Multidrop Combi (Thermo Scientific, Waltham, MA) dispenser. The assay plates were incubated at 37 C and 5% CO2 for 4hr, and then 23nL of compounds dissolved in DMSO and positive control were transferred using a Pintool station (Wako, San Diego, CA). The assay plates were incubated at 37C and 5% CO2 for 24hr. For luciferase read, 4uL of Amplite Luciferase reporter gene assay reagent (AAT Bioquest, Inc. Sunnyvale, CA) was added to each well of the assay plates using Flying Reagent Dispenser (FRD, Aurora Discovery, San Diego, CA) and incubated at room temperature for 30min. The luminescence signal was measured using a ViewLux plate reader (Perkin Elmer, Shelton, CT).
% is set by controls: 0 for no effect and ±100 for the full control effect.

Row | SMILES | outcome | activity change
1 | NS(=O)(=O)c1cc2c(cc1Cl)NC(C1CC3C=CC1C3)NS2(=O)=O (stereo not given) | inactive | –
2 | NCCCNCCSP(=O)(O)O | – | -0.244% [at 8.39 µM]
3 | N=C(N)c1ccccc1 | inactive | –
4 | Nc1c2c(nc3ccccc13)CCCC2O (stereo not given) | inactive | –
5 | O=Cc1cccc([N+](=O)[O-])c1 | inactive | –
6 | CC(=O)Nc1c(I)cc(I)c(C(=O)O)c1I | inactive | –
7 | N#Cc1ccc(C2CCCc3cncn32)cc1 (stereo not given) | inactive | –
8 | CCCN(CCC)CCc1cccc2c1CC(=O)N2 | inactive | –
9 | CC(=O)CC(C)(C)C1CCCCC1 | inactive | –
10 | CCOC(=O)Nc1ccc(NCc2ccc(F)cc2)nc1N | inactive | –
11 | CO[Si](CCCOCC1CO1)(OC)OC (stereo not given) | inactive | –
12 | CCCCNC(=O)NCCCC | inactive | –
13 | OC[C@]1(O)OC[C@@H](O)[C@H](O)[C@@H]1O | inactive | –
14 | COCCc1ccc(OCC(O)CNC(C)C)cc1 (stereo not given) | inactive | –
15 | NC(CSCC(=O)O)C(=O)O (stereo not given) | inactive | –
16 | CO/N=C(/C(=O)N[C@@H]1C(=O)N2C(C(=O)OCOC(=O)C(C)(C)C)=C(C)CS[C@H]12)c1csc(N)n1 | inactive | –
17 | OCCCC1CCCCC1 | inactive | –
18 | C[C@H]1C[C@@H](O)CC(C)(C)C1 | inactive | –
19 | COC(=O)NN | inactive | –
20 | CC[N+](C)(C)c1cccc(O)c1 | inactive | –

Row | SMILES | outcome | activity change
21 | CC1=CC(C)C(C=O)CC1 (stereo not given) | inactive | –
22 | CN(C)CCCN1c2ccccc2CCc2ccc(Cl)cc21 | inactive | –
23 | CCOC(=O)CC(C)=O | inactive | –
24 | OC(CCN1CCCCC1)(c1ccccc1)C1CC2C=CC1C2 (stereo not given) | inactive | –
25 | CCn1nc(C(=O)O)c(=O)c2cc3c(cc21)OCO3 | inactive | –
26 | O=C(O)CNC(=O)c1ccc([N+](=O)[O-])cc1 | inactive | –
27 | CCN1CCC[C@H]1CNC(=O)c1cc(S(N)(=O)=O)ccc1OC | inactive | –
28 | COC(=O)[C@@H](N)Cc1ccc(O)c(O)c1 | inactive | –
29 | COCCCOCCCOC | inactive | –
30 | CCOC(=O)c1ccc(C)cc1 | inactive | –
31 | C=C(C)C(=O)OCCCCCCCC(C)C | inactive | –
32 | CN1CCC(=C2c3ccccc3CC(=O)c3sccc32)CC1 | inactive | –
33 | Nc1ccc(S(=O)(=O)Nc2ccnn2-c2ccccc2)cc1 | – | -1.14% [at 18.9 µM]
34 | CC/C=C\CC/C=C/CO | inactive | –
35 | CC1(C)CO[C@@H](CC(=O)O)CN1 | inactive | –
36 | CC(=O)N(CC(O)CO)c1c(I)c(C(=O)NCCO)c(I)c(C(=O)NCC(O)CO)c1I (stereo not given) | inactive | –
37 | CCCCCCCCS(=O)(=O)Cl | inactive | –
38 | CCCCCCCCCCCCN(CCCCCCCCCCCC)CCCCCCCCCCCC | inactive | –
39 | CN1CC(=O)NC1=N | inactive | –
40 | CCC(C)S (stereo not given) | – | -0.25% [at 3.27 µM]
